Sampled rows, rich in hits. Any-hit rate of the full collection: about 21%.
Shiga inhibitor: blocks Shiga toxin action in Vero cells; Vero cells, Shiga toxin protein synthesis inhibition reporter; inhibition, % at 38.7 µM; 290,000 compounds, 9.2% hits; AID 2315; in the data active = inhibition mostly above about 28%, no sharp cut-off; inactive = mostly below about 43%
Cycloheximide cs: counter-screen hit for Shiga toxin inhibitors, cycloheximide | 300,000 compounds, 12% hits | cell reporter, cycloheximide protein synthesis inhibition counterscreen | AID 2314 | max response, %; in the data active = max response mostly above about 13%, no sharp cut-off; inactive = mostly below about 14%; note: read at 38.3 µM for the half of the compounds with a filed dose
Pf growth 48h: P. falciparum growth inhibition at 48 hours (one generation) | P. falciparum luciferase growth in erythrocytes, 48 h | Potency, µM (titrated, usually from 28.7 µM), most hits filed as inhibitors | 310,000 compounds, 5.9% hits
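Read-out is firefly luciferase luminescence from an integrated reporter in P. falciparum, so falling signal marks reduced parasite growth. Infected erythrocytes were at 2% hematocrit and 0.1% parasitemia (final) in Albumax-supplemented RPMI 1640.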
NS1 function inh: influenza NS1 inhibition | Potency, µM (doses to about 46.1 µM) | 270,000 compounds, 0.4% hits | AID 2326; calls by dose curve; note: actives are rising curves; nearly all actives have a fitted effect of over 50% in size
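In this qHTS, NS1 from influenza A is expressed in budding yeast, where it slows growth. Cells are switched from glucose to 2% galactose medium (pH 6.0, -URA), treated with compound, and growth recovery is read at OD600.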
Pf growth 96h: P. falciparum growth inhibition at 96 hours; P. falciparum luciferase reporter growth, 96 h; Potency, µM (titrated, usually from 28.7 µM), actives largely listed as inhibitors; 320,000 compounds, 6.9% hits
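Cell-based qHTS: luciferase-tagged P. falciparum in erythrocytes (2% hematocrit, 0.05% parasitemia final) incubated with compounds for 96 hours, 37 C, 5% CO2; luciferase detection reagent then added and luminescence measured.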
Of the large screens only hits and unclear results are named; the others gave an inactive call. Unless noted, calls come from the whole dose curve; as a rule, active = well fitted inhibition curve with a large enough effect; inconclusive = small, poorly fitted or top-dose-only effect, or another doubt; inactive = no such curve, though single readings can be large or run the other way.

O=C(Nc1cccnc1)c1cc(-c2ccc(Br)cc2)on1	Shiga inhibitor 42, Cycloheximide cs 20
Oc1ccc(COc2cccc3ccccc23)c2cccnc12	Pf growth 48h 2.62µM, Pf growth 96h 5.22µM (no result: Shiga inhibitor, Cycloheximide cs, NS1 function inh)
COc1ccccc1CN1CC(C(=O)NCCc2ccc(C)o2)CCC1=O (centres undefined)	Pf growth 96h 9.3µM
COCc1c(C(=O)N/N=C/c2cccc3ccccc23)nnn1-c1nonc1N	Pf growth 96h inconclusive (no result: NS1 function inh)
C(=N\N1CCN(Cc2ccccc2)CC1)/c1ccc(-c2ccccc2)cc1	none
Cc1ccc(C(=O)Nc2cccc(C(=O)NC3CCCC3)c2)cc1	none
COc1ccc(S(=O)(=O)N2CCC3(CC2)CC(=O)c2ccccc2O3)cc1C	none (no result: Shiga inhibitor, Cycloheximide cs, NS1 function inh)
Cn1c(=O)cc(OCCCC(=O)NCc2ccccn2)c2ccccc21	none
COc1ccc2c(c1)CCc1c(C(=O)N3CCCCCC3)noc1-2	Shiga inhibitor 114.5, Cycloheximide cs 46.5, Pf growth 96h inconclusive
COc1ccc(CNC(=O)C2CC(c3cccc(OC)c3)=NO2)cc1 (centres undefined)	none
Cc1cnc(C(=O)Nc2cccc(S(=O)(=O)N(C)C)c2)cn1	none
Cc1cc(C)cc(NC(=O)N2CCN(S(C)(=O)=O)CC2)c1	none
Cc1cccc(NC(=O)[C@@H](CC(C)C)NC(=O)[C@@H]2Cc3ccccc3CN2)c1	Pf growth 48h inconclusive
O=C(NC1CCCC1)c1ccc(CSCc2ccccc2F)o1	Cycloheximide cs 31, Pf growth 96h inconclusive (no result: Pf growth 48h)
Cc1cc(C)c(S(=O)(=O)N2CCOC2CNC(=O)C(=O)NCCCn2ccnc2)c(C)c1 (centres undefined)	Pf growth 48h inconclusive
Cc1cc2ncn(/N=C/c3ccc(-c4ccccc4)o3)c2cc1C	none
CCOC(=O)c1c(S(=O)(=O)NCC2CCN(CCc3cccs3)CC2)c(C)n(C)c1C	Pf growth 96h inconclusive
CCOC(=O)N/N=C/c1ccc(F)cc1F	Shiga inhibitor 57, Cycloheximide cs 30
O=C(Nc1ccc(Cl)c(S(=O)(=O)N2CCOCC2)c1)c1ccc2c(c1)OCCO2	Shiga inhibitor 47, Cycloheximide cs 24, Pf growth 48h 13µM, Pf growth 96h inconclusive (no result: NS1 function inh)
CN1CCN(C(=O)c2cc3sc4ccccc4c3s2)CC1	Cycloheximide cs 39
CCOC(=O)c1csc(N/N=C2\CCc3ccccc32)n1	Shiga inhibitor 38, Cycloheximide cs 31, Pf growth 96h 13µM (no result: Pf growth 48h)
Cc1ccnc(NC(=O)CCCc2ccccc2)c1	Shiga inhibitor 74, Cycloheximide cs 58
CC(C)(C)C(=O)NCC12C=CC(O1)C1C(=O)N(c3ccccc3)C(=O)C12 (centres undefined)	Pf growth 96h 2.08µM
O=C(/C=C/c1ccccc1)OCc1cncs1	Shiga inhibitor 88, Cycloheximide cs 33
Fc1ccccc1C1c2cccn2CCN1C(=S)Nc1cccc(Br)c1 (centres undefined)	Pf growth 48h 9.28µM (no result: NS1 function inh)
Cc1ccccc1Nc1nc(N)nc(COC(=O)c2ccc([N+](=O)[O-])o2)n1	none (no result: Shiga inhibitor, Cycloheximide cs, NS1 function inh)
CCS(=O)(=O)C(C)(CCl)C(=O)Nc1ccc(C(=O)OC)cc1 (centres undefined)	none
CC(C)(C)n1nnnc1C(c1cccs1)N1CCN(C(=O)c2ccco2)CC1 (centres undefined)	none
Cc1ccc(Nc2nc(C(=O)N3CCC(C(=O)NCc4ccccc4)CC3)cs2)cc1	Shiga inhibitor 35, Cycloheximide cs 19, Pf growth 48h inconclusive, Pf growth 96h inconclusive
COc1ccc(NC(=O)CC2Oc3ccccc3NC2=O)cc1 (centres undefined)	Pf growth 96h inconclusive
C/C(CC(=O)Nc1cccc2c1CCCC2)=N\NC(=O)COc1ccccc1	Pf growth 96h 2.08µM
CCc1ccc(OCC(=O)Nc2nnc(-c3ccco3)s2)cc1	none
Cc1sc2nc(SCC(=O)NCCOCCO)n(C)c(=O)c2c1C	none
CC(C)Cc1ccc(S(=O)(=O)N2CCN(c3ccccn3)CC2)cc1	none
COC(=O)c1ccc(OCC(O)Cn2nnc3ccccc32)cc1 (centres undefined)	Pf growth 96h inconclusive
COc1ccc(/C(C)=N/Nc2nccnc2Cl)cc1	none (no result: Shiga inhibitor, Cycloheximide cs, NS1 function inh)
COc1cc(N=c2c([N+](=O)[O-])nn(-c3ccc4c(c3)OCCO4)n2O)cc(OC)c1	Shiga inhibitor 19, Cycloheximide cs 29, Pf growth 96h inconclusive
Cc1ccc(NC(=S)NNC(=O)c2ccccc2O)c(C)c1	Shiga inhibitor 96.5, Cycloheximide cs 33.4, Pf growth 48h inconclusive
CCOc1ccc(-c2[nH]ncc2-c2ccc(OC)c(OC)c2)c(O)c1	Pf growth 48h inconclusive, NS1 function inh inconclusive
